Holding throughout (assay): NCI-60 one-dose screen, 48 h (100 = growth as untreated, 0 = no growth, -100 = all killed)
Holding throughout (conditions): 10 µM unless noted

The test system of test [1] is NCI-H23 lung.
The test system of test [2] is NCI-H226 lung.
The test system of test [3] is NCI-H322M lung.
For test [4], the system named is HOP-62 NSCLC.
Test [5] concerns NCI-H460 lung.
For test [6], the system named is HOP-92 NSCLC.
Test [7] relates to NCI-H522 lung.
The test system of test [8] is A549/ATCC NSCLC.
In test [9] the test system is 786-0 renal.
Test [10] has as its system COLO 205 colon.

Structures are written as SMILES. Compounds without any hit were thinned out: in the full panel of roughly 83,000, 20% have a hit.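 The endpoint reported here, percent growth, reads 100 for growth as untreated, 0 for no net growth and -100 for all cells dead.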 Values without a mark were called inactive. Calls of active or inactive are those of the source. How the source made its calls: active means growth percent below 10; inactive means the rest.

Turning to `CCN(CC)CCN1C(=O)c2c(c3c4ccccc4[nH]c3c3[nH]c4ccccc4c23)C1=O`, the growth in test [1] is 85.6%; in test [2], 86.6%; in [3], 66.6%; in test [4] it was 64.7%; in test [5], 69%; in test [6] it was 86.4%. The growth in [7] is 69.4%; in test [8], 82.2%; in test [9] it was 83.6%; in [10], 75.8%.
Turning to `Cc1cccc(Cc2cnc(NC(=O)CCc3ccc(C)o3)s2)c1`, the growth in test [1] was 35.3%; in test [2] it was 35.1%; in test [3] it was 45.9%; in [4] it was 47.5%; in test [5], 4.15% (active); in test [6], 64.9%. Also, the growth in [7] was 4.74% (active); in test [8], 26.1%; in [9] it was 29.8%; in test [10], -9.57% (active).
Turning to `C=C1C(=O)O[C@H]2[C@H]1CC/C(COC(=O)c1ccc(C#N)cc1)=C\CC[C@@]1(C)O[C@@H]21`, the growth in test [1] is 54.4%; in test [2] it was -0.563% (active); in test [3], 68.1%; in [4], 61.3%; in test [5] it was 53.7%; in [6], -35.8% (active). Further, the growth in [7] is -89.6% (active); in test [8] it was 40.8%; in test [9], 22.9%; in test [10], -77.7% (active).
Turning to `Cc1cc(SCc2ccc(Cl)cc2Cl)nc(SCc2ccc(Cl)cc2Cl)n1`, the growth in test [1] was 98.2%; in [2], 96%; in test [3] it was 96.5%; in test [4], 108%; in [5] it was 104%; in test [6], 112%. Also, the growth was 89.1% in [7], 96.6% in test [8], 103% in test [9] and 113% in [10].
Consider `O=C1CCC(c2c(O)cc(O)c3c(=O)c(O)c(-c4ccc(O)c(O)c4)oc23)N1` (stereo not given), for which the growth in test [1] was 94.7%; in test [2], 104%; in test [3] it was 92.8%; in test [4] it was 84.3%; in test [5], 105%; in test [6], 91.9%. The growth in test [7] was 70.9%; in test [8], 81.1%; in [9] it was 99.6%; in test [10] it was 112%.
As for `COc1ccc(/C=C/C(=O)c2ccc(-n3cc(CN4CCN(c5cc6c(cc5F)c(=O)c(C(=O)O)cn6C5CC5)CC4)nn3)cc2)cc1OC`, the growth in [1] was 50.6%; in test [2], 32.4%; in test [3], 52.6%; in test [4] it was 38.7%; in [5] it was 53.1%; in test [6], 81.6%. In addition, the growth was 49.5% in test [7], 15.7% in test [8], 43.7% in test [9] and 60.9% in test [10].
Regarding `O=C(Nc1ccc(F)cc1)Nc1ccc(Cl)c([N+](=O)[O-])c1`, the growth in test [1] was -1.96% (active); in [2], 16%; in [3] it was 28.4%; in test [4], 38.8%; in test [5], 3.03% (active); in [6], -8.16% (active). The growth in test [7] is 2.42% (active); in [8] it was 17.1%; in test [9] it was 26.7%; in test [10], 12%.
Turning to `COc1cc([C@@H]2c3cc4c(cc3C(OC3O[C@@H]5COC(C)O[C@H]5[C@H](O)[C@H]3O)C3COC(=O)[C@@H]32)OCO4)cc(OC)c1O` (stereo not given in full), the growth in test [1] was 14.3%; in test [2], 33.1%; in test [3] it was 115%; in test [4] it was -9.99% (active); in test [5], 7.32% (active); in test [6] it was 63.5%. The growth in [7] is 24.3%; in [8], 29.7%; in test [9], -13.1% (active); in test [10], 60.6%.
Regarding `COc1ccccc1S(=O)(=O)Nc1ccc2c3c(cc(-c4cnn(C5CC5)c4)nc13)C(=O)N2C`, the growth was 67.5% in test [1]; 79.7% in [2]; 70.7% in [3]; 50.7% in test [4]; 66.7% in test [5]; 40.7% in [6]. Besides, the growth in test [7] is 64.6%; in test [8] it was 66.4%; in [9] it was 68.2%; in test [10], 39.2%.
Take `O=C1C(Cl)=C(Nc2ccccc2)C(=O)C(Cl)=C1Nc1ccccc1`: the growth in [1] is 106%; in test [2] it was 103%; in [3], 120%; in test [4], 113%; in [5] it was 112%; in test [6], 101%. The growth was 112% in test [7], 109% in [8], 109% in [9] and 109% in [10].
With `Cn1c2ccccc2c2ssc(=S)c21`, the growth in test [1] was 92.4%; in test [2], 105%; in [3], 89.9%; in test [4] it was 110%; in test [5], 106%; in [6] it was 88.6%. The growth was 85.7% in [7], 99.7% in test [8], 98.5% in test [9] and 116% in test [10].

Source of the values: PubChem BioAssay (NCI).
